Our source for the inhibition values is PubChem BioAssay AID1347418 (Sanford-Burnham Center for Chemical Genomics, 2020).

Screen size: about 1,300 compounds; about 750 (58%) were called active. Some of the results follow. A number with no mark means an inactive call.

In general, inhibition refers to the relative decrease from the control value, in per cent.

The target in the experiment is Sulfhydryl oxidase 1 (Homo sapiens) (UniProt O00391). As to the kind of experiment: QSOX1 enzyme inhibitors, primary screen, biochemical, ROS-Glo H2O2 luminescence, HTS (AID 1347418). To be noted: recombinant QSOX1, ROS-Glo H2O2 luminescence; at 12.5 µM; hits give high values; active = any value above zero.
Sequence of Sulfhydryl oxidase 1 (Homo sapiens) (O00391 whole entry, looked up): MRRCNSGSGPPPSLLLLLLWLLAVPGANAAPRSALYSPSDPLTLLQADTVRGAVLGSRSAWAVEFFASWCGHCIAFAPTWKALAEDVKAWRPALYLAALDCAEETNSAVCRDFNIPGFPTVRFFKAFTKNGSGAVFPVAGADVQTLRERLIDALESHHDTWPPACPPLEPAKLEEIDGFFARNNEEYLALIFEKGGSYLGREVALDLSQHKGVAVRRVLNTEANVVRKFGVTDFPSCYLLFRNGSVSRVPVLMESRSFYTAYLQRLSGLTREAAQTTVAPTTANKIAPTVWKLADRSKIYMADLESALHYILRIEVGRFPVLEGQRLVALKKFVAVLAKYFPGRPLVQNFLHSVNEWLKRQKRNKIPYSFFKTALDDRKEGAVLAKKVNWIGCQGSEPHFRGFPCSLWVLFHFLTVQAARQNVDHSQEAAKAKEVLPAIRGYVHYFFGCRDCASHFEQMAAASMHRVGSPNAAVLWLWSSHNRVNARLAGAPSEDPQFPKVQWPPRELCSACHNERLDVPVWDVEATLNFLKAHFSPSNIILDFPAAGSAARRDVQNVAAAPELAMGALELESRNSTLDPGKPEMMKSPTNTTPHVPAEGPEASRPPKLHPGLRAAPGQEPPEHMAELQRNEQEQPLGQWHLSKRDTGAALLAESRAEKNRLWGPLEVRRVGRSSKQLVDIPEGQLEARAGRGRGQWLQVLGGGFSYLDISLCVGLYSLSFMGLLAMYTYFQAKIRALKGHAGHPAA
For `Cc1ccc(/C(=C\CN2CCCC2)c2ccccn2)cc1`, the inhibition was -2.5%.
Regarding `CN(C)C(=O)/N=N/C(=O)N(C)C`, the inhibition was 8.2% (active).
In the case of `CC(C)NC[C@H](O)COc1cccc2ccccc12`, the inhibition is -2.1%.
As to `CC[C@@H]1Cc2cc(O)ccc2C2=C1c1ccc(O)cc1C[C@H]2CC`, the inhibition was 41.5% (active).
As to `NCCCC(=O)O`, the inhibition was -4%.
Turning to `Nc1nc2c(ncn2COCCO)c(=O)[nH]1`, the inhibition was 0%.
In the case of `C[C@](N)(Cc1ccc(O)c(O)c1)C(=O)O`, the inhibition was 8.7% (active).
Then `Nc1nc(N)c2nc(-c3ccccc3)c(N)nc2n1`, with -0.8%.
Then `O=C(CCCN1CCC(O)(c2ccc(Cl)cc2)CC1)c1ccc(F)cc1`, with -4%.
As to `COc1cc(Cc2cnc(N)nc2N)cc(OC)c1OC`, the inhibition was 0.5% (active).
The same measure for `COc1cc(OC)c(/C=C2/C(=O)Nc3ccccc32)c(OC)c1`: -8.1%.
The same measure for `O=c1onc2cnc3ccccc3n12`: 1.7% (active).
Then `NC(=O)CNCCC(c1ccccc1)c1ccccc1`, with 2.2% (active); and `N[C@@H](Cc1cnc[nH]1)C(=O)O`, with 1.5% (active); and `Cn1cnc([N+](=O)[O-])c1Sc1ncnc2nc[nH]c12`, with 0.2% (active).
With `Nc1ncn([C@@H]2O[C@H](CO)[C@H](O)C2O)c(=O)n1` (stereo partly drawn), the inhibition is -0.8%.
Then `O=C(O)COCCN1CCN(C(c2ccccc2)c2ccc(Cl)cc2)CC1` (stereo not drawn), with 0.5% (active).
Take `NC(N)=NCCCCN=C(N)N`: the inhibition is 7.2% (active).
Consider `Nn1nnc2ccccc21`, for which the inhibition is 0.7% (active).
With `CC(=O)N[C@H](C(=O)O)C(C)(C)SN=O`, the inhibition was -3.3%.
Regarding `CCCn1c(=O)c2[nH]c(-c3ccc(S(=O)(=O)O)cc3)nc2n(CCC)c1=O`, the inhibition was -0.7%.
Turning to `NCCCCNCCCN`, the inhibition is 1.5% (active).
Then `OCc1ccc(-c2nn(Cc3ccccc3)c3ccccc23)o1`, with -2.6%.
Regarding `CNCCCN1c2ccccc2CCc2ccccc21`, the inhibition was 5.2% (active).
`C=CCN1CCc2c(cc(O)c(O)c2Br)[C@@H](c2ccccc2)C1`: the inhibition was 26.8% (active).
Then `N#C/C(=C\c1ccc(-c2cc(Cl)ccc2Cl)o1)C(=O)Nc1cccc2ncccc12`, with 3.5% (active); and `O=[N+]([O-])c1cccc2c(Br)[nH]nc12`, with 5.3% (active).
As for `O=c1cc(-c2ccc(O)cc2)oc2cc(O)cc(O)c12`, the inhibition was 15.3% (active).
For `CC(C)(C)NCC(O)c1cc(O)cc(O)c1` (stereo not drawn), the inhibition is -2%.
The same measure for `CCCn1c(=O)c2[nH]c(-c3ccc(OCC(=O)NCCN)cc3)nc2n(CCC)c1=O`: 0.5% (active); for `Cc1cc(C(C)(C)C)c(O)c(C)c1CC1=NCCN1`: -1.4%; for `CC(=O)N1CCN(c2ccc(OC[C@H]3CO[C@](Cn4ccnc4)(c4ccc(Cl)cc4Cl)O3)cc2)CC1`: 9.3% (active).
The same measure for `COCCc1ccc(OCC(O)CNC(C)C)cc1` (stereo not drawn): -2%.
Then `Cc1ccc(C(=O)Nc2ccc(S(=O)(=O)[O-])c3c2C(S(=O)(=O)[O-])=[C+]C(S(=O)(=O)O)=[C+]3)cc1NC(=O)c1cccc(NC(=O)Nc2cccc(C(=O)Nc3cc(C(=O)Nc4ccc(S(=O)(=O)[O-])c5c4C(S(=O)(=O)[O-])=[C+]C(S(=O)(=O)O)=[C+]5)ccc3C)c2)c1`, with -5.3%; and `CC(=O)NCCc1c[nH]c2ccc(O)cc12`, with 27.5% (active); and `c1ccc2nc(C3=NCCN3)ccc2c1`, with 0.1% (active).
Consider `COc1cccc(C(=O)NCCN2CCN(c3ccc(Cl)cc3)CC2)c1`, for which the inhibition is 21.7% (active).
Take `CCCCCCCC/C=C\CCCCCCCC(=O)NCc1ccc(O)c(OC)c1`: the inhibition is -4.3%.
With `C[C@H]1CC2C3CCC4=CC(=O)C=C[C@]4(C)[C@@]3(Cl)[C@@H](O)C[C@]2(C)[C@@]1(O)C(=O)CO` (stereo partly drawn), the inhibition was 8.8% (active).
As to `Cc1ccc(S(=O)(=O)/C=C/C#N)cc1`, the inhibition is 0.7% (active).
For the molecule `O=C(O)CCC(C(=O)O)N1C(=O)c2ccccc2C1=O` (stereo not drawn), the inhibition is -1%.
In the case of `O=C(O)CCC/C=C\C[C@@H]1[C@@H](/C=C/[C@H](O)C2Cc3ccccc3C2)[C@@H](F)C[C@@H]1O`, the inhibition was 7.1% (active).
For the molecule `[Li+]`, the inhibition is 0%.
`COCCOC(=O)C1=C(C)NC(C)=C(C(=O)OC(C)C)C1c1cccc([N+](=O)[O-])c1` (stereo not drawn): the inhibition is -2.5%.
In the case of `CCCn1c(=O)[nH]c(=O)c2[nH]cnc21`, the inhibition is -1.8%.
For `OCc1cc(C(O)CNCCCCCCOCCCCc2ccccc2)ccc1O` (stereo not drawn), the inhibition was 12.5% (active).
Then `N[C@@H](Cc1c[nH]c2ccccc12)C(=O)O`, with -0.2%.
The same measure for `CCOC(=O)N1CCN(/[N+]([O-])=N/Oc2ccc([N+](=O)[O-])cc2[N+](=O)[O-])CC1`: -34%.
Turning to `CN/C(=C\[N+](=O)[O-])NCCSCc1ccc(CN(C)C)o1`, the inhibition is -12.3%.
The same measure for `O=c1[nH]c2cc(C(F)(F)F)ccc2n1-c1cc(C(F)(F)F)ccc1O`: 1.4% (active); for `OCCN1CCN(CCCN2c3ccccc3C=Cc3ccccc32)CC1`: 6.4% (active).
The same measure for `CNCCC(Oc1ccc(C(F)(F)F)cc1)c1ccccc1` (stereo not drawn): 2.1% (active); for `CNCCC(Oc1ccccc1C)c1ccccc1` (stereo not drawn): 0%; for `NCCCC(N)(C(=O)O)C(F)F` (stereo not drawn): -2.3%.
With `CCCCNC(=O)NS(=O)(=O)c1ccc(C)cc1`, the inhibition was -6.3%.
The same measure for `CC(C)OC(=O)C(C)(C)Oc1ccc(C(=O)c2ccc(Cl)cc2)cc1`: -0.6%; for `NC[C@H](O)c1ccc(O)c(O)c1`: 9.5% (active).
The same measure for `OCC1O[C@H]([S-])[C@@H](O)C(O)[C@@H]1O.[Au+]` (stereo partly drawn): 2.4% (active).
Take `CC(C)NCC(O)COc1cccc2[nH]ccc12` (stereo not drawn): the inhibition was 1.4% (active).
`CN=C(N)NCCC[C@H](N)C(=O)O`: the inhibition was -2.7%.
Then `O=Nc1ccc2oc(=O)ccc2c1`, with 16.8% (active); and `CCNc1nc2c(ncn2[C@H]2C[C@H](O)[C@@H](CO)O2)c(=O)[nH]1`, with -0.7%; and `COc1cc(/C=C(\C#N)C(=O)Nc2nnc(C(F)(F)F)s2)ccc1OCc1ccc(C(F)(F)F)cc1C(F)(F)F`, with 0.8% (active).
Take `CC(C)(C=O)Cc1cc(C(C)(C)C)c(O)c(C(C)(C)C)c1`: the inhibition was -0.1%.
For `CN(C)C(N)=NCCC[C@H](N)C(=O)O`, the inhibition was 0.3% (active).
`O=C1OC(=O)C2C3CCC(O3)C12` (stereo not drawn): the inhibition is -1.3%.
The same measure for `Clc1ccccc1C(c1ccccc1)(c1ccccc1)n1ccnc1`: 10.5% (active); for `N=C(N)SCCc1ccc(CCSC(=N)N)cc1`: -2.2%.
The same measure for `NC(=O)c1cnccn1`: 0.9% (active); for `Nc1nc(Nc2ccccc2)nc2c1ncn2[C@@H]1O[C@H](CO)[C@H](O)C1O` (stereo partly drawn): -2.6%; for `COc1ccc(CN(CCN(C)C)c2ccccn2)cc1`: 1.5% (active).
In the case of `Cc1cc(Cn2cnc3c2C[C@@H](C(=O)O)N(C(=O)C(c2ccccc2)c2ccccc2)C3)ccc1N`, the inhibition was 0%.
Then `Cn1c(=O)c2[nH]c(C3CCCC3)nc2n(C)c1=O`, with 3.9% (active); and `O.O.[NH2-].[NH2-].[NH2-].[NH2-].[NH2-].[NH2-].[NH2-].[NH2-].[NH2-].[NH2-].[NH2-].[NH2-].[NH2-].[NH2-].[Ru].[Ru].[Ru]`, with 20.7% (active).
Turning to `O=C1NCC2(CCN(CCc3ccccc3)CC2)O1`, the inhibition is -1%.
Then `CC(C)C[C@H](NC(=O)[C@@H](O)[C@H](N)Cc1ccccc1)C(=O)O`, with 0.1% (active); and `CN1CCN(C2Cc3ccccc3Sc3ccc(Cl)cc32)CC1` (stereo not drawn), with -2.3%.
With `CC#C[C@]1(O)CC[C@H]2[C@@H]3CCC4=CC(=O)CCC4=C3[C@@H](c3ccc(N(C)C)cc3)C[C@@]21C`, the inhibition was 29.9% (active).
The same measure for `CCOC(=O)N1CCC(=C2c3ccc(Cl)cc3CCc3cccnc32)CC1`: -1.5%; for `O=C1NCc2c1c1c3ccccc3[nH]c1c1[nH]c3ccccc3c21`: 2.6% (active).
On to `O=[N+]([O-])c1ccc(-c2nc(-c3ccc(F)cc3)c(-c3ccncc3)[nH]2)cc1`, for which the inhibition is 6.9% (active).
Consider `COc1cc(CC(=O)O)ccc1O`, for which the inhibition was 11% (active).
On to `NCCCCN=C(N)N`, for which the inhibition is 2.1% (active).
Turning to `COc1ccccc1N1CCN(CCN(C(=O)C2CCCCC2)c2ccccn2)CC1`, the inhibition is 9.7% (active).
Then `CC#CCOC(=O)c1c(C)nc2sc3c(c2c1N)CCC(O)C3` (stereo not drawn), with 1.6% (active); and `CCCn1c(=O)c2c(ncn2C)n(CCC)c1=O`, with 4.1% (active); and `COc1ccc2c(c1)c(CC(=O)O)c(C)n2C(=O)c1ccc(Cl)cc1`, with 4.9% (active).
The same measure for `CC(C)(C)c1ccc(/C=C/C(=O)Nc2ccc3c(c2)OCCO3)cc1`: -1.6%.
Take `CNc1ncnc2c1ncn2[C@@H]1O[C@H](CO)[C@H](O)C1O` (stereo partly drawn): the inhibition is -6.8%.
For the molecule `CC(C(=O)O)c1cccc(C(=O)c2ccccc2)c1` (stereo not drawn), the inhibition was -2.4%.
For the molecule `O=C(O)CP(=O)(O)O`, the inhibition is -4%.
Take `COC(=O)[C@H](NC(=O)c1cc(-c2ccccc2)nc2ccccc12)c1ccccc1`: the inhibition was 4.9% (active).
Then `Cc1[nH]c(=O)c(C#N)cc1-c1ccncc1`, with -3.2%; and `O=C(O)Cc1c[nH]c2ccc(O)cc12`, with 15.6% (active); and `CSC(=N)N`, with -7.4%.
For the molecule `COC(=O)C1=C(C)NC(C)=C(C(=O)OC)C1c1ccccc1[N+](=O)[O-]`, the inhibition was -1.1%.
Turning to `O=C(C1CCCCC1)N1CC(=O)N2CCc3ccccc3C2C1` (stereo not drawn), the inhibition was 1.7% (active).
The same measure for `C[C@H](NC(CCc1ccccc1)C(=O)O)C(=O)N1CCC[C@H]1C(=O)O` (stereo partly drawn): -2.6%; for `NC(=O)c1cc[n+](CC2=C(C(=O)O)N3C(=O)[C@@H](NC(=O)[C@@H](c4ccccc4)S(=O)(=O)[O-])[C@H]3SC2)cc1`: -1%.
As to `O=C1CC2(CCCC2)CC(=O)N1CCCCN1CCN(c2ncccn2)CC1`, the inhibition was 1.2% (active).
Then `CC1CCN(CC[C@H]2CCCN2S(=O)(=O)c2cccc(O)c2)CC1`, with -3.7%.
Then `O=C(O)c1cc2cc(Cc3cccnc3)ccc2o1`, with -7.8%; and `C=CC[C@H](N)C(=O)O`, with 4.9% (active); and `C[C@]12CCC(=O)C=C1CC[C@@H]1[C@@H]2C(=O)C[C@@]2(C)[C@H]1CC[C@]2(O)C(=O)CO`, with 4.5% (active).
Then `O=C(O)[C@@H]1C[C@@H](C(=O)O)N1`, with -2.9%; and `NC(C(=O)N[C@@H]1C(=O)N2C(C(=O)O)=C(Cl)CS[C@H]12)c1ccccc1` (stereo partly drawn), with 0.4% (active); and `CCN(CC)CCCC(C)Nc1c2ccc(Cl)cc2nc2ccc(OC)cc12` (stereo not drawn), with 0.7% (active).
With `NCCSSCCN`, the inhibition is 10.5% (active).
